Source: PubChem
PI5P4K alpha inh = inhibitors of human PI5P4K alpha; AID 652105; actives 1.2% (n = 330,000); max response, %; PI5P4Kalpha enzyme, ADP-Glo luminescence, 60 min; hits give low values; active means max response of -50% or lower; inconclusive means between -30% and -50%; inactive means -30% or higher; further: value at the top dose of about 77 µM
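Human PI5P4Kalpha with substrate in 0.038 M HEPES pH 7.4, 0.28 mM EGTA, 0.1% CHAPS, 5% DMSO; reaction started with 5 microM ATP (final), 60 min at room temperature. ADP formed read by ADP-Glo luminescence.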
BAZ2B inh = inhibitors of human BAZ2B bromodomain; Q9UIF8; AlphaScreen BAZ2B-H3K14Ac peptide displacement; Potency, µM (highest dose often 114 µM), usual class: inhibitors; actives 4.4% (n = 360,000); AID 504333; further: nearly all actives have a fitted effect of over 60% in size
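BAZ2B (50 nM) with biotin-H3(5-23)K14Ac peptide (50 nM) in PBS pH 7.4, 0.01% Tween-20, preformed 30 min, then compound 30 min at room temperature; top concentration 110uM. AlphaScreen streptavidin donor/nickel chelate acceptor beads (10 ug/mL final), 20 min dark, signal read.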
HP1b chromo inh = HP1-beta chromodomain-methylated histone interaction inhibition; AlphaScreen HP1-beta / biotin-H3K9me3 peptide binding; P83916; actives 0.56% (n = 390,000); Potency, µM (highest dose often 114 µM), hits mostly inhibitors; further: nearly all actives have a fitted effect of over 70% in size
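Compound inhibition of the preformed complex between 50 nM HP1-beta and 50 nM biotinylated H3K9me3 peptide was read by AlphaScreen. Buffer was PBS pH 7.4 with 0.01% Tween-20. Incubations ran 30 min at room temperature, with 10 ug/mL donor/acceptor beads.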
JMJD2A Tudor inh = JMJD2A Tudor domain (human) inhibition. O75164. AlphaScreen JMJD2A-Tudor / H3K4me3 peptide binding. Potency, µM (titrated, usually from 114 µM), most hits filed as inhibitors. actives 4.4% (n = 390,000). AID 504339; further: nearly all actives have a fitted effect of over 50% in size
G9a inh-1 = G9a (human) methyltransferase inhibition | Potency, µM (titrated, usually from 102 µM), hits mostly inhibitors | actives 8.8% (n = 350,000) | Q96KQ7 | AID 504332 | G9a H3K9 monomethylation, AlphaScreen, 2 h; further: nearly all actives have a fitted effect of over 75% in size
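G9a (20 nM) preincubated 15 min RT with compounds, then 500 nM biotinylated H3K9 peptide and 20 uM SAM added; 2 h RT reaction. Monomethyl-H3K9 product detected by AlphaScreen with anti-H3K9me1 antibody, streptavidin donor and anti-rabbit IgG acceptor beads.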
L3MBTL1 inh = L3MBTL1 (human) inhibition. Q9Y468. AlphaScreen L3MBTL1–H3K9me1 peptide binding. Potency, µM (top dose mostly 57.1 µM), usual class: inhibitors. actives 0.66% (n = 230,000). AID 485360; further: nearly all actives have a fitted effect of over 60% in size
Target sequence (Q9Y468 whole entry, looked up): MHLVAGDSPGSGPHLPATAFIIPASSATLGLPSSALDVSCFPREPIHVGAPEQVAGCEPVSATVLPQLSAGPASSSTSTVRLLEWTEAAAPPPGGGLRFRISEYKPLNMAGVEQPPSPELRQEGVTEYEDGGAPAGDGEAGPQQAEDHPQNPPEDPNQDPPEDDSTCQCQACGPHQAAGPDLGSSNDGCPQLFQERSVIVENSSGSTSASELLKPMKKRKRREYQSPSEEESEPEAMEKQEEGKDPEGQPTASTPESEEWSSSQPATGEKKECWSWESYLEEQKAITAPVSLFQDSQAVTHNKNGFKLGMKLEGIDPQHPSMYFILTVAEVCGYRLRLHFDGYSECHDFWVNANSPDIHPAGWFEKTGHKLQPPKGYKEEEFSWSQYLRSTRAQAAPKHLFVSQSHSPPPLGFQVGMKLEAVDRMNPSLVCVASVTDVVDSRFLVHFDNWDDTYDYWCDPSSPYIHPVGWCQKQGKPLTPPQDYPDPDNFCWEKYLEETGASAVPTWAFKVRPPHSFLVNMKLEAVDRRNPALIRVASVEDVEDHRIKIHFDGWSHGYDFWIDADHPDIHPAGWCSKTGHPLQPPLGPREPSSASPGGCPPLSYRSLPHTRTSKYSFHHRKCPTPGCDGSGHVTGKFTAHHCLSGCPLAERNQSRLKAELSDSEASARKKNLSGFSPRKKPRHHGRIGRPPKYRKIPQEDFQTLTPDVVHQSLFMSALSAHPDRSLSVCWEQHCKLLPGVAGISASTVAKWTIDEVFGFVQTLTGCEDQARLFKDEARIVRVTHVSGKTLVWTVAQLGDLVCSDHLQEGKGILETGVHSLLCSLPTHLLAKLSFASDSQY
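First, the protein-peptide complex forms for 30 min at room temperature (L3MBTL1 50 nM, biotinylated H3K9me1 peptide 75 nM). Next, compounds are pin-transferred and incubated 30 min. Finally, AlphaScreen beads are added and read after 30 min.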
G9a inh-2 = inhibits human G9a histone lysine methyltransferase, hit confirmation. shares compounds with JMJD2A Tudor inh. G9a H3K9 monomethylation, AlphaScreen, 2 h. Potency, µM, most hits filed as inhibitors. actives 89% (n = 370). AID 588344; further: nearly all actives have a fitted effect of over 65% in size
RGS4 inh = inhibits human RGS4, hit validation. actives 80% (n = 25). shares compounds with JMJD2A Tudor inh. RGS4 GAP activity, Transcreener GDP fluorescence polarization. Potency, µM, usual class: inhibitors
ADP-Glo counter = counter-screen for PI5P4K inhibitors: ADP-Glo detection interference, no enzyme. shares compounds with PI5P4K alpha inh. ADP-Glo detection counter-screen, luciferase luminescence, no enzyme. Potency, µM (series often up to 76.9 µM), usual class: inhibitors. 1,100 tested, under 10 active. AID 743285
Hits are given with their value; – = inactive; ? = inconclusive; · = no result given; ! = repeats disagree; [ ] = remark or other dose. An excerpt weighted towards active compounds, which were near 11% of everything screened. Unless noted, the call rests on the fitted dose curve; in most records, active means well fitted curve in the direction sought with a large enough effect; inconclusive means small, poorly fitted or top-dose-only effect, or another doubt; inactive means no such curve, though single readings can be large; an effect the other way counts as inactive or inconclusive.

SMILES | PI5P4K alpha inh | BAZ2B inh | HP1b chromo inh | JMJD2A Tudor inh | G9a inh-1 | L3MBTL1 inh | ADP-Glo counter | others
Cc1cccc(NC(=O)Cn2c(=O)nc(-c3ccccc3)c3ccccc32)c1C | · | – | – | – | –[12.7 µM] | · | ·
Nc1cc(-c2ccncc2)c[nH]c1=O | -56 | – | – | – | 45µM! | ? | –
Cc1cc2nn(-c3ccc(F)cc3)nc2cc1N | – | – | – | – | 1µM | – | · | G9a inh-2=0.564
CN1CCN(S(=O)(=O)c2ccc(N3CCc4ccccc4C3)nc2)CC1 | -69 | – | – | 8.9µM | – | – | –
CCn1c2ccccc2c2cc(NC(=O)N3CCOCC3)ccc21 | – | ? | – | – | ? | · | · | G9a inh-2=10
CC(=O)NC12CC3CC(C1)CC(C(=O)OCC(=O)Nc1ncc(Cl)c(C)c1Cl)(C3)C2 | -52 | ? | – | ? | ? | ? | –
Cc1c(N=C2SCC(=O)N2/N=C/c2ccccc2Cl)c(=O)n(-c2ccccc2)n1C | – | – | – | – | ? | · | ·
CCOc1ccc2cc(C#N)c(SCC(=O)OCc3ccccc3)nc2c1 | · | · | – | – | · | · | ·
CC(C)NC(=O)CN1C(=O)CCn2nc(-c3cn(C)c4ccccc34)cc21 | · | – | – | – | – | · | ·
CCN(CC(=O)Nc1ccc(NC(C)=O)cc1)Cc1c(O)ccc2cc(Br)ccc12 | -71 | 50µM | 71µM | 50µM | 1.8µM | · | – | G9a inh-2=0.45
CCOc1ccccc1NC(=O)c1c(NC(=O)CCC(=O)O)sc2c1CCCCC2 | – | ? | – | 45µM | 25µM | – | –
O=C1C2C3C=CC(CO)(O3)C2C(=O)N1c1ccccc1-c1ccccc1 (centres undefined) | · | – | ? | 17.8µM | 0.316µM | – | · | G9a inh-2=0.224
CCCNc1ncnc2[nH]ncc12 | – | · | – | – | · | · | ·
NNC(=S)Nc1ccc(Cl)cc1 | – | – | – | ? | ? | – | ·
Fc1cccc(Cl)c1CNc1ccc(N2CCCC2)cc1 | -63 | 13µM | 25µM | 20µM | 1.8µM | ? | – | G9a inh-2=5.6
CCN(CC(=O)Nc1ccc(OC)cc1)C(=O)c1ccc([N+](=O)[O-])cc1 | -64 | – | – | 10µM | – | · | –
COc1ccc2c(c1)OCC(Cc1ccc(OC)c(O)c1)C2=O (centres undefined) | · | · | · | · | –[2.33 µM] | · | ·
COc1ccc2c(c1)N(C[C@H](C)CN(C)C)c1ccccc1S2 | – | · | – | ? | · | · | ·
CCCc1cc(=O)n2[nH]c(NC(=O)c3ccc(C(C)(C)C)cc3)nc2n1 | · | – | – | – | – | · | ·
FC(F)(F)C1=Nc2cccc3cccc(c23)N1 | -82 | ? | – | ? | –[0.501 µM] | 2.5µM | –
O=C(Nc1ccsc1C(=O)O)c1cccc(C(F)(F)F)c1 | -58 | – | – | – | – | · | –
COCCC(=O)Nc1ccc2c(c1)CN(C(=O)CCSC)CC2 | – | – | – | – | – | – | ·
CN(C)S(=O)(=O)c1ccc(C(=O)Nc2cc3c(cc2C(=O)O)OCCCO3)cc1 | -50 | ? | – | – | – | · | –
CCCCNC(=O)c1cccc(-n2cnc3cccnc32)c1C | · | – | – | – | – | · | ·
Cc1ccc(-c2ccc(/C=N/NC(=S)Nc3ccccc3)o2)cc1[N+](=O)[O-] | · | ? | – | ? | – | – | ·
SMILES | PI5P4K alpha inh | BAZ2B inh | HP1b chromo inh | JMJD2A Tudor inh | G9a inh-1 | L3MBTL1 inh | ADP-Glo counter | others
CCOc1ccc2cc(-c3nnc(Nc4ccccc4F)s3)c(=O)oc2c1 | · | – | – | – | – | · | ·
O=C(COC(=O)c1ccc(NS(=O)(=O)c2cccs2)cc1O)Nc1nc2ccccc2s1 | -69 | – | – | – | · | – | –
O=C(Nc1ccccc1Cl)c1ccc2nccnc2c1 | – | – | ? | – | – | · | –
Cc1nn2c(C)c(C(=O)N3CCN(c4ccc(Cl)cc4)CC3)cnc2c1-c1ccc(F)cc1 | · | – | – | – | – | · | ·
COc1ccccc1C1C(C(=O)Nc2ccccc2)=C(C)Nc2nc(-c3ccccc3)nn21 (centres undefined) | · | – | – | – | – | · | ·
COc1ccc(C2C=C(c3ccccc3)Nc3ncnn32)cc1 (centres undefined) | – | ? | – | – | ? | –[11.4 µM] | ·
O=C(O)c1ccc2c(=O)[nH]c(CCl)nc2c1 | -59 | – | – | ? | 56µM | – | –
CC1=NN(c2ccccc2)C(=O)C1C=Nc1ccccc1O (centres undefined) | – | – | – | – | – | – | ·
CCCn1c(=O)c2[nH]c(-c3ccc(S(=O)(=O)O)cc3)nc2n(CCC)c1=O | -82 | – | – | – | 21µM! | – | –
CS(=O)(=O)c1sc2nc(-c3cccs3)cc(-c3ccccc3)c2c1N | -52 | ? | – | 89µM | ? | · | –
CC(C)N(CCC(=O)c1ccc2ccccc2c1)Cc1ccccc1 | -89 | – | – | 50µM | 1.7µM | – | –
CC(C)OC(=O)c1c(NS(=O)(=O)c2ccccc2)sc2c1CCCC2 | -63 | – | – | ? | – | – | –
Cn1c(SCC(=O)NCc2ccccc2)nnc1-c1ccc(NC(=O)CCc2ccccc2)cc1 | – | ? | – | – | ? | · | · | G9a inh-2=11.2
COc1ccc(-n2nc3cc(C)c(N)cc3n2)cc1Cl | – | 79.4µM | – | 56.2µM | 0.708µM | – | · | G9a inh-2=0.502
CC(=O)N1CCCc2cc(S(=O)(=O)N(C)CC(=O)Nc3ccc(Cl)cc3C)ccc21 | · | – | – | – | – | · | ·
COCCNC(=O)CCCn1c(SCC(=O)c2ccc(F)cc2)nc2c(sc3ccccc32)c1=O | · | – | – | – | – | · | ·
OC(COCc1ccc2c(c1)OCO2)CN1CCCCC1 (centres undefined) | – | – | – | – | – | · | ·
COc1ccccc1NC(=O)Nc1nc(CC(=O)N2CCN(c3ccccc3)CC2)cs1 | – | – | – | – | ? | – | ·
CCn1c(SCC(=O)N2CCCC2)nnc1-c1ccc(N)cc1 | – | – | – | –[11.4 µM] | 1.12µM | – | · | G9a inh-2=1.59
Cc1ccc(C)c(N(C)C(=O)c2cn(C)c(=O)c3ccccc23)c1 | · | – | – | – | – | · | ·
O=C(Nc1cccc(Br)c1)c1cc(S(=O)(=O)N2CCCCC2)c[nH]1 | · | – | – | – | – | · | ·
CC1CCN(C(=O)c2ccc(COc3ccccc3Cl)o2)CC1 | -55 | – | – | – | –[12.7 µM] | – | –
